BoNT-A LC inh2 – inhibitors of Botulinum neurotoxin A light chain protease | 360,000 compounds, 0.17% hits | AID 588499 | inhibition, % at 10 µM | multiplex microsphere protease substrate cleavage, flow cytometry; also: plate controls were buffer without enzyme for full effect and enzyme alone for no effect
Mtb FBA inh – inhibitors of M. tuberculosis fructose-bisphosphate aldolase. P9WQA3. purified M. tuberculosis FBA, fluorescence read-out. inhibition, % at 1 µM. 360,000 compounds, 2.3% hits; in the data active = inhibition above about 27%;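 also: 0% = vehicle and 100% = reference inhibitor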
BoNT F protease – inhibitors of Botulinum neurotoxin F light chain protease. inhibition, % at 10 µM. Multiplex microsphere protease cleavage assay, flow cytometry. 360,000 compounds, 0.22% hits; in the data active = inhibition above about 35%, passing the limit was not always enough; inconclusive = no clear call, values can overlap the other calls; also: plate controls were buffer without enzyme for full effect and enzyme alone for no effect
GDH-TPI inh – inhibits GDH-TPI coupling enzymes, artifact for Mtb FBA screen; GDH-TPI coupled enzyme counterscreen, NADH absorbance; inhibition, % at 4.8 µM; 360,000 compounds, 1.2% hits; in the data active = inhibition above about 30%;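 also: 0% = DMSO wells and 100% = wells lacking the enzyme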
Autofluor counter – compound fluorescence in toxin protease inhibitor counterscreen. compound autofluorescence counterscreen, microsphere flow cytometry; active compounds read high. fluorescence intensity (test concentration not listed). 360,000 compounds, 3.1% hits. AID 624483; in the data active = fluorescence intensity above about 16000; inconclusive = no clear call, values can overlap the other calls
Anthrax LF prot – inhibitors of Bacillus anthracis lethal factor protease | AID 588501 | multiplex microsphere protease cleavage assay, LF | 360,000 compounds, 0.12% hits | P15917 | inhibition, % at 10 µM; also: plate controls were buffer without enzyme for full effect and enzyme alone for no effect
* = called active by the depositor; ? = inconclusive; nt = no result given; + = active, no number; ! = not active in a repeat. Most compounds without a hit are left out; they make up all but 6.6% or so of the library. Rule as the data show it, unless noted: active = inhibition above about 30%; inconclusive = no clear call, values can overlap the other calls; inactive = below that.

SMILES	BoNT-A LC inh2	Mtb FBA inh	BoNT F protease	GDH-TPI inh	Autofluor counter	Anthrax LF prot
CCOC(=O)c1sc(NC(=O)CSc2nnc(Cc3ccccc3)o2)c(C#N)c1C	0	-3	3	27	4656	2
O=C(COC(=O)c1cccnc1Cl)Nc1nc(-c2ccccc2)cs1	1	0	-4	-1	2321	0
COc1ccccc1CNC(=O)COC(=O)c1ccc(C)c(S(=O)(=O)N2CCOCC2)c1	0	4	-1	4	?	-2
CC(C)C(c1nnnn1C1CCCC1)N1CCc2ccccc21 (stereo unspecified)	6	1	-2	-5	17487*	-8
CS(=O)(=O)Nc1ccc(C(=O)NCCC2=CCCCC2)cc1	?	4	-6	-17	24230*	-1
CC1=CC(C)=Nc2ccc(C)cc2N1	0	-3	-9	-7	18983*!	3
CSc1nc2nccc(-c3ccc(Cl)cc3)n2n1	0	0	-10	0	2518	-3
CCOc1ccc(Cn2c3ccc(OC)cc3c3nc4ccccc4nc32)cc1	5	-3	-2	-4	2285	2
Nc1nnc(SCc2ccc(F)cc2)s1	?	1	-1	-1	23088*	0
Cc1nc2cc(F)ccc2n1C1CCN(S(=O)(=O)c2ccccc2)CC1	0	-2	1	-11	8223	-3
OCC[C@@H]1C[C@H](O)[C@@H](O)[C@]2(CCc3ccccc3CO2)O1	0	2	0	1	4201	-4
CCn1c(-c2nonc2NC(=O)c2ccccc2)nc2ccccc21	0	0	1	-1	20786*	-1
CSc1nc(C)cc(OCCNS(=O)(=O)c2ccc(C)cc2)n1	-6	3	-7	8	17261*	-7
Cn1c(CNC(=O)c2cccs2)nnc1SCC(=O)Nc1ccc(Cl)cc1	?	-2	0	-18	21585*	-4
O=C1N/C(=N\N=C\c2ccc3ncccc3c2)SC1Cc1ccc(SC(F)F)cc1 (stereo unspecified)	?	-3	4	7	20635*	1
Cc1ccc(NC(=O)c2ccc(C#CC3(O)CCCCC3)cc2)cc1C	1	2	1	17	22190*	-7
Cc1nc(NCc2ccco2)[nH]c(=O)c1CCC(C)C	3	2	5	0	21901*	1
O=C(CN1C(=O)c2ccccc2C1=O)C(O)CN1C(=O)c2ccccc2C1=O (stereo unspecified)	0	1	-3	nt	5548	-4
Cc1ccc(C(=O)C[n+]2cc(-c3ccc(C)cc3)n3c2CCCCC3)cc1	-7	-1	-7	1	22561*	-2
COc1ccc(/C=N/NC(=O)c2ccc(NC(=O)c3cccc([N+](=O)[O-])c3)cc2)c(C(=O)O)c1OC	-1	2	-4	31*	2814	5
CCN(CC)c1ccc(/C=N/NC(=O)Nc2ccccc2)cc1	0	15	0	32*	4282	-2
O=C(O)CCn1c(=O)sc2ccccc21	0	-1	-1	-2	4244	0
COc1ccccc1OCCCn1c(=O)sc2ccccc21	?	2	-3	-3	20682*	-5
COc1cccc(-c2cccc(-c3nc(C(=O)NCCCN4CCOCC4)cc4c3[C@H](CCO)N(S(=O)C(C)(C)C)C4)c2)c1 (stereo partly specified)	-1	0	-3	nt	4484	-4
COc1ccccc1N1CCN(C(=O)CCCCCn2c(=O)[nH]c3ccsc3c2=O)CC1	-2	4	-1	1	4616	-8
SMILES	BoNT-A LC inh2	Mtb FBA inh	BoNT F protease	GDH-TPI inh	Autofluor counter	Anthrax LF prot
CCc1ccc(N2CC(C(=O)Nc3ccc(S(=O)(=O)NCC4CCCO4)cc3)CC2=O)cc1 (stereo unspecified)	0	1	-3	-7	5140	1
Cc1ccc(C)c(NC(=O)CSc2nnc3n2CCCCC3)c1	0	5	0	6	2545	0
O=C(c1cccs1)N(Cc1ccco1)C1CCS(=O)(=O)C1 (stereo unspecified)	3	0	5	4	22695*	1
CCCCCC(=O)c1ccc(O)cc1O	-2	1	1	23	3874	-8
O=C(O)c1cc(-c2ccco2)nc2ccccc12	-1	181*	-1	26	2947	-13
CN(Cc1ccccc1)C1=CC(=[N+]2CCCCC2)CC(C)(C)C1	0	-1	-5	68*	3603	-4
COC(=O)Cn1c2ccccc2c2nc(=O)cc(C)n21	-1	3	-3	4	3542	-3
O=C(Nc1ccccc1C(=O)NCCCn1ccnc1)c1ccccc1	-1	-2	-2	-7	20501*	-1
C=CCn1c(CNC(=O)c2ccccc2F)nnc1SCc1nc2ccccc2c(=O)[nH]1	-2	9	-11	-5	4187	-1
COc1cccc(NC(=S)NCc2cccs2)c1	0	1	-3	12	2392	-2
CC(C)C(=O)N1CCC1(C)C(=O)Nc1ccccc1OC(F)F (stereo unspecified)	-1	0	-8	0	4067	-4
CCn1c(NC(=O)c2ccco2)c(-c2ccccc2Cl)c(=O)c2ccccc21	1	-1	5	19	23199*	3
O=C(NCc1ccco1)c1noc2c1CCCCC2	-2	2	-6	6	16534*	-8
COc1ccc(-c2c(-c3ccc(C#N)cc3)oc(=O)c3cc(OC)c(OC)cc23)cc1	0	19	-3	21	4141	1
COc1cc(-c2nnc(COc3ccc4ccccc4c3)o2)cc(OC)c1OC	2	-2	2	-12	22472*	-1
O=S(=O)(Nc1ccc2c(c1)nc1n2CCOC1)c1ccc(Cl)cc1	1	-5	2	1	22037*	2
CCNc1nc(-c2sc(NC(=O)C(C)(C)C)nc2C)c(-n2cc(-c3ccccc3)nn2)s1	-1	nt	-14	nt	4685	-4
Nn1c(-c2ccccc2Cl)nnc1-c1ccccc1Cl	0	-3	-4	4	2794	-2
Clc1ccccc1-c1nn2c(-c3ccccn3)nnc2s1	0	-1	0	-2	22234*	-2
COc1ccc(/C=N/n2cncn2)cc1Cn1nc(C)c([N+](=O)[O-])c1C	6	5	25	-8	3869	5
CCOC(=O)c1ccc(NC(=O)/C=C/c2cccs2)cc1	0	-1	1	32*	2622	-1
Cc1ccc(N=C2NC(=O)/C(=C/c3cccnc3)S2)c(C)c1	0	-1	3	33*	5569	1
c1ccc(-c2nc(-n3ccnc3)nc(-n3ccnc3)n2)cc1	0	2	-3	-7	5287	-13

Source: PubChem (several laboratories)
